# Measurements taken from PubChem BioAssay (NCI).
# “And” between values parts separate entries of the source, which are not always exact repeats. Equal entries are not always repeated. The panel holds about 83,000 compounds, 20% with a hit somewhere; the sample as a whole holds those more often.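 Cell lines were cultured in 96-well plates, exposed to a single compound concentration, and assessed for percent growth 48 hours later.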 The source holds several records for some structures; these can differ, active in one and inactive in another. The source made the active and inactive calls. The calls were made as follows: active = growth percent below 10; inactive = the rest.
# Tests used:
# Test in all cases: NCI-60 one-dose screen, 48 h (100 = growth as untreated, 0 = no growth, -100 = all killed)
# Details in all cases: 10 µM unless noted
# NCI-H23 lung = tested on: NCI-H23 lung
# NCI-H226 lung = tested on: NCI-H226 lung
# NCI-H322M lung = tested on: NCI-H322M lung
# HOP-62 NSCLC = tested on: HOP-62 NSCLC
# NCI-H460 lung = tested on: NCI-H460 lung
# HOP-92 NSCLC = tested on: HOP-92 NSCLC
# NCI-H522 lung = tested on: NCI-H522 lung
# A549/ATCC NSCLC = tested on: A549/ATCC NSCLC
# 786-0 renal = tested on: 786-0 renal
# COLO 205 colon = tested on: COLO 205 colon
# DU-145 prostate = tested on: DU-145 prostate
# K-562 leukemia = tested on: K-562 leukemia
# MALME-3M melanoma = tested on: MALME-3M melanoma
# MDA-MB-231 breast = tested on: MDA-MB-231 breast
# RXF 393 renal = tested on: RXF 393 renal
# SF-268 CNS = tested on: SF-268 CNS
# SF-295 CNS = tested on: SF-295 CNS
# SF-539 CNS = tested on: SF-539 CNS
# UACC-257 melanoma = tested on: UACC-257 melanoma
# M14 melanoma = tested on: M14 melanoma
SMILES,growth (NCI-H23 lung),growth (NCI-H226 lung),growth (NCI-H322M lung),growth (HOP-62 NSCLC),growth (NCI-H460 lung),growth (HOP-92 NSCLC),growth (NCI-H522 lung),growth (A549/ATCC NSCLC),growth (786-0 renal),growth (COLO 205 colon),growth (DU-145 prostate),growth (K-562 leukemia),growth (MALME-3M melanoma),growth (MDA-MB-231 breast),growth (RXF 393 renal),growth (SF-268 CNS),growth (SF-295 CNS),growth (SF-539 CNS),growth (UACC-257 melanoma),growth (M14 melanoma)
CC1CCCc2sc3nc(NNC(=O)c4cnccn4)n(-c4ccccc4)c(=O)c3c21 (stereo not given),23.9% (inactive) and 20.2% (inactive),-2.24% (active) and -5.33% (active),15.9% (inactive) and 6.48% (active),4.44% (active) and 1.42% (active),3.62% (active) and -47.3% (active),44% (inactive) and 42.3% (inactive),-10.4% (active) and 6.49% (active),3.51% (active) and 7.07% (active),16.1% (inactive) and 6.45% (active),4.98% (active) and -2.77% (active),12.2% (inactive) and 12.9% (inactive),14.2% (inactive) and 13.4% (inactive),15.9% (inactive) and 11.2% (inactive),28.9% (inactive) and 25.5% (inactive),11.2% (inactive) and -15.9% (active),14.5% (inactive) and 5.5% (active),22.7% (inactive) and 11.3% (inactive),6.89% (active) and 6.17% (active),-7.57% (active) and -18.3% (active),7.99% (active) and -2.42% (active)
CN(C)CCCN1c2ccccc2Sc2ccc(Cl)cc21,90.4% (inactive) and 112% (inactive) and 111% (inactive),106% (inactive) and 97.5% (inactive) and 92.1% (inactive),77.4% (inactive) and 105% (inactive) and 71% (inactive),77.1% (inactive) and 107% (inactive) and 95.2% (inactive),101% (inactive) and 105% (inactive) and 100% (inactive),47.1% (inactive) and 99.2% (inactive),72.3% (inactive) and 97.6% (inactive),103% (inactive) and 94.4% (inactive),68% (inactive) and 106% (inactive) and 81.9% (inactive),50.5% (inactive) and 102% (inactive) and 67.9% (inactive),101% (inactive) and 113% (inactive) and 111% (inactive),51.6% (inactive) and 120% (inactive) and 58.2% (inactive),90.2% (inactive) and 111% (inactive) and 76.7% (inactive),67.7% (inactive) and 108% (inactive) and 72.3% (inactive),52% (inactive) and 84.6% (inactive) and 82% (inactive),83% (inactive) and 104% (inactive) and 83.6% (inactive),95.3% (inactive) and 160% (inactive) and 81% (inactive),90.5% (inactive) and 98.8% (inactive) and 88.8% (inactive),78% (inactive) and 106% (inactive) and 115% (inactive),31% (inactive) and 102% (inactive) and 81% (inactive)
Nc1nc2ncc(CNc3ccc(C(=O)N[C@@H](CCc4nn[nH]n4)C(=O)O)cc3)nc2c(=O)[nH]1,95.7% (inactive) and 95.5% (inactive),98.7% (inactive) and 93.8% (inactive),103% (inactive) and 102% (inactive),103% (inactive) and 92.1% (inactive),100% (inactive) and 101% (inactive),93.4% (inactive) and 78.5% (inactive),101% (inactive) and 84.6% (inactive),106% (inactive) and 95.3% (inactive),106% (inactive) and 109% (inactive),107% (inactive) and 110% (inactive),99.4% (inactive) and 110% (inactive),90.7% (inactive),96.9% (inactive) and 104% (inactive),110% (inactive) and 99.7% (inactive),104% (inactive) and 96.3% (inactive),98% (inactive) and 99.5% (inactive),98.6% (inactive) and 100% (inactive),91% (inactive) and 110% (inactive),106% (inactive) and 91.8% (inactive),88% (inactive) and 98.6% (inactive)
COc1ccc(Cn2c(NCCN=C(N)N)nc(=O)n(Cc3ccc(F)cc3)c2=O)cc1,102% (inactive) and 89.5% (inactive),97.3% (inactive) and 95.3% (inactive),83% (inactive) and 90.7% (inactive),71.6% (inactive) and 85.7% (inactive),106% (inactive) and 104% (inactive),82.8% (inactive),90.2% (inactive) and 97.2% (inactive),108% (inactive) and 107% (inactive),98.5% (inactive) and 103% (inactive),105% (inactive) and 97.8% (inactive),104% (inactive) and 115% (inactive),89.6% (inactive) and 94% (inactive),91.7% (inactive) and 91.1% (inactive),107% (inactive) and 103% (inactive),95.5% (inactive) and 109% (inactive),61.8% (inactive) and 52.5% (inactive),102% (inactive),102% (inactive) and 89.7% (inactive),89.4% (inactive) and 101% (inactive),97.9% (inactive) and 100% (inactive)
COc1cc(NS(C)(=O)=O)ccc1Nc1c2ccccc2nc2c(C)cccc12,-8.23% (active) and 1.07% (active),-57.6% (active) and -44.9% (active),22.8% (inactive) and 28.6% (inactive),-17.9% (active) and -32.5% (active),-36.3% (active) and -9.34% (active),-17.9% (active),-14.2% (active),-62.9% (active),-41.9% (active) and -40.4% (active),7.98% (active) and 0.541% (active),-8.9% (active) and 7.58% (active),8.6% (active) and 7.61% (active),-3.04% (active) and 29.4% (inactive),36.7% (inactive),-2.83% (active) and 8.08% (active),2.5% (active) and 16.2% (inactive),-24.8% (active),-35.6% (active) and -30.6% (active),16.1% (inactive),19.4% (inactive) and 11.8% (inactive)
CC1=C(/C=C/C(C)=C/C=C/C(C)=C/C=N/NC(=S)NC(=S)N/N=C/C=C(C)/C=C/C=C(C)/C=C/C2=C(C)CCCC2(C)C)C(C)(C)CCC1,-27.2% (active) and -49.8% (active),-66.4% (active) and -86.6% (active),85.1% (inactive) and 63.8% (inactive),-7.59% (active),8.37% (active) and -6.69% (active),-0.81% (active) and -9.45% (active),-84.1% (active) and -88.9% (active),17.3% (inactive) and 3.05% (active),-41.4% (active) and -58.8% (active),-79.7% (active),45.4% (inactive) and 40.3% (inactive),1.87% (active) and -33.1% (active),-42.6% (active) and -41.6% (active),21.6% (inactive) and -34.1% (active),-98.2% (active),30.9% (inactive) and -13% (active),30.3% (inactive) and -7.18% (active),-82.5% (active) and -94.5% (active),12.7% (inactive) and -28.3% (active),-94.8% (active) and -97.5% (active)
COc1cc2nc(N3CCN(C(=O)C4COc5ccccc5O4)CC3)nc(N)c2cc1OC (stereo not given),90.1% (inactive) and 99% (inactive) and 101% (inactive),96.2% (inactive) and 96.7% (inactive) and 99.9% (inactive),123% (inactive) and 75.6% (inactive) and 99.4% (inactive),102% (inactive) and 96.4% (inactive) and 110% (inactive),101% (inactive) and 98.5% (inactive) and 117% (inactive),148% (inactive) and 106% (inactive) and 124% (inactive),82.6% (inactive) and 84.1% (inactive),102% (inactive) and 88.9% (inactive),112% (inactive) and 93.5% (inactive) and 99% (inactive),93.6% (inactive) and 104% (inactive),102% (inactive) and 106% (inactive),93.3% (inactive) and 96.7% (inactive),113% (inactive) and 83.2% (inactive) and 95.6% (inactive),76.3% (inactive) and 86.2% (inactive) and 100% (inactive),86.4% (inactive) and 83.4% (inactive) and 109% (inactive),100% (inactive) and 89.5% (inactive) and 98.6% (inactive),108% (inactive) and 71.1% (inactive) and 101% (inactive),115% (inactive) and 89.9% (inactive) and 102% (inactive),101% (inactive) and 106% (inactive),104% (inactive) and 96.4% (inactive) and 96.3% (inactive)
